These results are taken from ChEMBL document CHEMBL4513216, “Probing the Open Global Health Chemical Diversity Library for Multistage-Active Starting Points for Next-Generation Antimalarials” (ACS Infect Dis, 2020).

Structures are written as SMILES. Hit rate of the full screen: of about 69,000 compounds, about 8,600 (12%) showed an effect of 50% or more. The sample as a whole holds a higher share of strong results than the screen did.

The test concerns Plasmodium berghei. The experiment in a line: Screen against P. berghei liver stage (PbLuc), transformed with Luciferase, at 10uM. The test is classed as functional, HepG2. The settings on record: tested at 10 uM.
Consider `CC(C)OCc1ncn2c1CN(Cc1nccs1)CCC2`, for which the INHIBITION was 46.2%.

On to `CO[C@H]1C[C@@H](O)C12CCN(Cc1nc(C(F)(F)F)no1)CC2`, for which the INHIBITION is on record as 41.2%.

In the case of `CC(=O)NCC(=O)N1CCn2cc(CN(C)Cc3ccco3)nc2C1`, the INHIBITION came to 42.5%.

In the case of `Cc1cccc(N2CC3(CCN(c4nncs4)C3)CC2=O)c1` (stereo not given), the INHIBITION is on record as 14.5%.

On to `CNc1cccc(C2CCN(C(=O)c3cccnc3)CC2)n1`, for which the INHIBITION is -9.27%.

On to `O=C(CN1CCCC(c2ccn[nH]2)C1)Nc1nncs1` (stereo not given), for which the INHIBITION is 56.3%.

Consider `Cc1ccc(C(=O)N2C[C@@H]3CC[C@H]2CN(S(=O)(=O)N(C)C)C3)c(O)c1`, for which the INHIBITION is recorded as 24.7%.

On to `COCCNC(=O)N1CCN(c2cc(F)ccc2F)CC1`, for which the INHIBITION is given as 8.7%.

Consider `Cc1noc(C)c1CC(=O)NCC(CC(C)C)N1CCOCC1` (stereo not given), for which the INHIBITION turned out to be 62.8%.

For `CCCc1nn(Cc2csc(CC)n2)c(=O)o1`, the INHIBITION was 61%.

Take `Cc1nc(CN2C[C@@H]3CN(C(=O)c4cccn4C)C[C@@H]3C2=O)cs1`: the INHIBITION is listed as 39.8%.

With `Cc1cc(COc2ccc(OC3CCCCNC3=O)cc2)on1` (stereo not given), the INHIBITION came out at -26.1%.

For `CCc1nc(CCNC(=O)Nc2cc(C(N)=O)ccc2OC)cs1`, the INHIBITION was -10.8%.

As to `NCC(=O)N1CCCCC1c1ccc(F)cc1` (stereo not given), the INHIBITION was 74%.

Consider `O=C(c1cc[nH]n1)N1CC[C@@H]2CN(Cc3ccncc3)S(=O)(=O)[C@@H]2CC1`, for which the INHIBITION is listed as 26.5%.

`CN(C)C(=O)CN1CCn2cc(Cn3cccn3)nc2C1`: the INHIBITION was found to be 38.5%.

Take `COc1cccc(-c2n[nH]c3c2CN(C(=O)c2ccncc2)CC3)c1`: the INHIBITION is given as -4.91%.

Regarding `Cc1c(CNC(=O)NCc2cccc(-n3cncn3)c2)cnn1C`, the INHIBITION came to -40.4%.

As to `Cc1cc(=O)[nH]cc1C(=O)N1Cc2ccccc2N(C)CC1C` (stereo not given), the INHIBITION is on record as 52.6%.

Regarding `Cn1cc(C(=O)NCC(Cc2cccc(F)c2)N2CCCCC2=O)nn1` (stereo not given), the INHIBITION was 6.83%.

Take `O=C(NC1CC1)[C@H]1CC[C@@H]2[C@@H](CCN2c2ncc(F)cn2)O1`: the INHIBITION was found to be 50.1%.

As for `CNc1ccnc(N2C[C@@H](C)[C@](O)(C3CCC3)C2)n1`, the INHIBITION is on record as 30.1%.

As for `CCC(C)N(Cc1sccc1C)C(=O)c1cc(N)ccn1` (stereo not given), the INHIBITION is given as 43.9%.

On to `CC(C)CC(=O)N1CC(=O)c2sc(NCCc3ccccc3)nc2C1`, for which the INHIBITION is reported as 35.2%.

Consider `Cc1cc(C)n(CC2CN(c3cnc4ccccc4n3)CCO2)n1` (stereo not given), for which the INHIBITION is reported as 29.7%.

Turning to `CN(C)C(=O)CN1CCC2(CCCN(c3ncc(F)cn3)C2)C1=O` (stereo not given), the INHIBITION was found to be 11.3%.

Regarding `CCC(NC(=O)c1ccoc1)c1ccccc1OCC(=O)N1CCCC1` (stereo not given), the INHIBITION turned out to be 29.05%.

With `COc1c(Cl)cccc1NCc1csc(C)n1`, the INHIBITION is -1.37%.

For the compound `Cn1cnc2cc(NC(=O)c3n[nH]c4c3CCC4)ccc21`, the INHIBITION is on record as -136%.

`Cc1nc(C)c(C(=O)Nc2cnn(CC(=O)NC3CCCC3)c2)s1`: the INHIBITION worked out at 54.5%.

Take `Fc1ccc(C(NCc2nnc(C3CC3)o2)C2CCC2)cc1` (stereo not given): the INHIBITION came out at 23.9%.

In the case of `Cc1ccc(N2CC[C@H]3O[C@@H](C(=O)N4CCCO4)CC[C@H]32)nn1`, the INHIBITION stood at 92.1%.

Turning to `COCCN1C[C@@H]2[C@@H](OC)CCN(C(=O)c3cccc(OC)c3)[C@@H]2C1`, the INHIBITION came out at 11.6%.

In the case of `COc1ccc(CN(Cc2ccsc2)CC2CCCO2)cn1` (stereo not given), the INHIBITION was 61.6%.

Take `CCn1cc(C2=CCN(CCCOc3ccccc3)CC2)cn1`: the INHIBITION is given as 9.56%.

`Cc1nnc(NCc2ccccc2Cl)c(C#N)c1C`: the INHIBITION was 49.9%.

As to `COCCN1CCC2(COCCN(C(=O)Cc3cccs3)C2)C1` (stereo not given), the INHIBITION is recorded as -58.7%.

As for `c1cc(CNCc2ccnc(N3CCCC3)c2)c2c(c1)OCCO2`, the INHIBITION is reported as 44.4%.

Take `Cn1c(-c2ccccc2Cl)nc2cc(C(=O)NCCOCCO)cnc21`: the INHIBITION was -50.7%.

Regarding `COc1ccc(OCc2sc(C3(O)CCCNCC3)nc2C)cc1` (stereo not given), the INHIBITION worked out at 31.3%.

As for `NCc1cnn(-c2ccccc2C(=O)NCc2ccccn2)c1`, the INHIBITION is recorded as 53.2%.

On to `CN1CCN(c2ncc(CNCCCc3cccc(F)c3)cn2)CC1`, for which the INHIBITION is 46.8%.

Regarding `Cc1ccnc(CNC(=O)C2CC(=O)N(CCN(C)C)C2)c1` (stereo not given), the INHIBITION is listed as 8.41%.

For the compound `Cc1cccc(-n2ncc(C(=O)N3CCn4c(C)nnc4C3)c2C)c1`, the INHIBITION came out at 60.6%.

`Cc1nnc(C(C)Nc2cccc(COCC(F)(F)C(F)F)c2)o1` (stereo not given): the INHIBITION is on record as 57.4%.

As for `CCc1nnc2n1CCN(CC(=O)N(CC)C1=CCCCC1)C2`, the INHIBITION is 24.6%.

For the compound `Cc1noc2ncc(C(=O)NCC3CCCO3)cc12` (stereo not given), the INHIBITION came to -17.45%.

As to `COc1cccc(CNC2CCSC2)c1OC` (stereo not given), the INHIBITION worked out at -7.85%.

With `O=C(NC1CCN(c2ncccc2F)C1)c1cccc(-n2ccnn2)c1` (stereo not given), the INHIBITION is on record as -20.8%.

As for `CC(=O)N1CC(=O)N(c2cnn(C)c2)CC12CCN(Cc1ccco1)C2` (stereo not given), the INHIBITION was determined as 29.7%.

`COc1ccc(-c2cc(C3CCN(C(C)=O)CC3)ccn2)cc1`: the INHIBITION is recorded as -24.1%.

As for `CN(Cc1ccc2c(c1)OCO2)Cc1nc2c(cnn2C)c(=O)[nH]1`, the INHIBITION is 13.9%.

Turning to `Cc1nc(-c2ccccc2)n(CC(=O)NC(C)(C)C)n1`, the INHIBITION came to 16.8%.

Turning to `O=C(Nc1cnccn1)[C@@H]1COC[C@H]2CN(C3CCC3)C[C@H]21`, the INHIBITION is 24.9%.

As to `COc1ccc(OC)c(C(O)CNC(=O)Nc2cccnc2OC)c1` (stereo not given), the INHIBITION turned out to be 17.4%.
